# Source: PubChem BioAssay AID485275 (NMMLSC, 2010)
# Out of some 330,000 compounds screened, about 1,400 (0.42%) were called active. Many of the other results were omitted from the sample, so actives are more common in it than they were. Values without a mark were called inactive.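 How the source made its calls: active means plate passing quality check with inhibition over a set limit, or well fluorescence over plate mean plus 4 SD; inactive means the rest.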
# Assay: antifungal drug efflux pump blockers, triplex strains – S. cerevisiae, Nile Red, multiplex, primary screen (AID 485275);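 further: Nile Red retained in pooled yeast measured as flow cytometry median fluorescence; 0% = buffer negative control and 100% = Enniatin B positive control; higher means more Nile Red kept so more efflux inhibition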
# Settings: S. cerevisiae Candida pump triplex, at 10 µM, active compounds read high
row,SMILES,inhibition
1,COc1cc(CNc2ncn[nH]2)ccc1OCc1ccccc1C,0.06%
2,O=C(NN1C(=O)C2CCCCC2C1=O)c1ccco1 (configuration not stated),-0.1%
3,COCCCN1C(=O)C(=O)/C(=C(/O)c2ccc3c(c2)CC(C)O3)C1c1cccnc1 (configuration not stated),0.03%
4,O=C(CC(=O)N/N=C\c1cccc(Cl)c1Cl)NCc1ccccc1,0.27%
5,Cc1ccc(S(=O)(=O)N(Cc2ccc(Cl)cc2)c2ccccc2C(=O)NCc2cccnc2)cc1,0.08%
6,Cc1ccc(C(=O)NCC(=O)OCc2nnc(-c3ccccc3)o2)cc1,0.08%
7,Nc1ccc2nc3c(=O)[nH]c(=S)[nH]c3nc2c1,0.97% (active)
8,Cc1ccc(N=C2NC(=O)/C(=C/C=C/c3ccco3)S2)cc1C,2.76% (active)
9,N#Cc1c(-c2ccccc2)nc(SCc2ccc([N+](=O)[O-])cc2)[nH]c1=O,-0.1%
10,O=C(CN1C2CCC1CC(NC(=O)C1CC1)C2)NCc1ccccc1 (configuration not stated),-0.03%
11,COc1ccc(OC)c(-n2nnnc2SCC(=O)Nc2cc(C)ccc2OC)c1,-0.01%
12,COc1ccc(S(=O)(=O)N2CCCCCC2)cc1C(=O)N(C)Cc1cccc(OC)c1OC,0.1%
13,CN(CCNC(=O)c1cc2c(-c3ccccc3F)nn(C)c2s1)C1CCCCC1,0%
14,Cc1ccc(C(=O)Nc2ccccc2-c2ccccc2)cc1S(=O)(=O)Nc1ccccc1,0.01%
15,O=C(NCCC1CCCCN1S(=O)(=O)c1cccs1)C(=O)Nc1ccc(F)cc1F (configuration not stated),0.02%
16,COc1ccc(C2=NN(C(=O)c3ccccc3C(=O)O)C(c3ccccc3O)C2)cc1 (configuration not stated),-0.05%
17,CC1CC(=NNC(=O)C2COc3ccccc3O2)CC(C)(C)C1 (configuration not stated),-0.31%
18,CCOC(=O)C1CCN(C(=O)CN2C(=O)NC(C)(c3ccc4cc(OC)ccc4c3)C2=O)CC1 (configuration not stated),-0.03%
19,C=CC[C@H](CC(=O)NCCO)C(=O)N[C@@H](COC(=O)[C@@H](CC=C)Cc1ccc(F)cc1)Cc1c[nH]c2ccccc12,-0.26%

row,SMILES,inhibition
1,CCn1c(=O)c(=O)n(CC)c2cc(S(=O)(=O)N3CCc4ccccc43)ccc21,-0.1%
2,CC[C@]1(C(=O)OC)[C@H]2C(=O)N(Cc3ccccc3)C(=O)[C@H]2[C@H]2CN=C(SCc3ccc(Cl)cc3)N21,0.03%
3,Cc1ccc(C(=O)COC(=O)CCN2C(=O)C3C4CCC(C4)C3C2=O)cc1C (configuration not stated),-0.13%
4,CCOc1ccc(N2C(=O)CN(c3cccc4ccccc34)C2=S)cc1,-0.04%
5,Cc1cc(C)c2[nH]c(=O)c(C(c3nnnn3Cc3ccc4c(c3)OCO4)N3CCCC3)cc2c1 (configuration not stated),1.06% (active)
6,Cc1cc(N(C)C)cc(C)[n+]1[O-],-0.18%
7,COc1ccccc1NC(=O)C1CCCN1S(=O)(=O)c1ccc(Cl)cc1 (configuration not stated),0.94% (active)
8,CCCCC(NS(=O)(=O)c1ccc(C)cc1)C(=O)Oc1ccc2c3c(c(=O)oc2c1)CCC3 (configuration not stated),0.09%
9,O=C(Cn1c(-c2cscn2)nc2ccccc21)Nc1ccc(Cl)cc1,-0.15%
10,CN(C)S(=O)(=O)c1cc(C(=O)Nc2ccn(C)n2)c(Cl)cc1Cl,52.3% (active)
11,Fc1cnc(N2CCOCC2)nc1NCc1ccccc1,-0.13%
12,O=C(CSC1CC(=O)N(CCc2ccccc2)C1=O)Nc1ccc(Cl)cc1 (configuration not stated),0.17%
13,COc1cccc(NC(=O)CN(C)C(=O)Cc2ccc(Cl)cc2Cl)c1,-0.07%
14,COc1ccc(C(=O)NC(=S)Nc2ccc(N3CCCC3)cc2)cc1OC,6.65% (active)
15,COCC(C)NC(=O)c1ccc(-n2nc(C(F)(F)F)cc2-c2cccs2)cc1 (configuration not stated),-0.07%
16,C/C(N)=C(/C#N)C(=O)COC(=O)c1cc(-c2ccc(C)cc2)nc2ccccc12,-0.3%
17,CC12CCC(C(=O)N(c3cccc(Cl)c3)C1=O)C2(C)C (configuration not stated),10.2% (active)
18,O=C(CSc1nnc(-c2cnccn2)n1Cc1ccco1)c1ccc(Cl)c(Cl)c1,-0.1%
19,CCOC(=O)C1(Cc2cccc(OC)c2)CCCN(C(=O)CCSC)C1 (configuration not stated),0.41%

row,SMILES,inhibition
1,CCOc1ccccc1/C=c1\sc2nc(-c3ccco3)nn2c1=O,3.16% (active)
2,CCCCCC(=O)NC(=S)NNC(=O)c1ccc([N+](=O)[O-])cc1,0.09%
3,CN1C(=O)/C(=C/c2ccco2)SC1=Nc1cccc(C(=O)O)c1,-0.02%
4,CC1=C(/C=C/C(C)=C/C=C/C(C)=C/C=C/C=C(C)/C=C/C=C(C)/C=C/C2=C(C)CCCC2(C)C)C(C)(C)CCC1,0.08%
5,C[n+]1ccc(/C=C/c2c[nH]c3ccccc23)cc1,2.57% (active)
6,CCCc1nc(-c2ccccc2O)n(-c2ccccc2)n1,0.2%
7,COc1ccc(CCNS(=O)(=O)c2cn(C)nc2C)cc1,-0.02%
8,O=C(O)c1ccccc1-c1ccccc1C(=O)Nc1ccccc1Br,-0.16%
9,Cc1ccc(C(=O)NCC(c2cccs2)N(C)C)cc1S(=O)(=O)N1CCOCC1 (configuration not stated),0.37%
10,O=C(CN1C(=O)c2cccnc2Oc2ccc(Cl)cc21)NCCc1ccccc1,-0.23%
11,CCCNC(=O)N1CCC(c2ccc3c(c2)OCO3)CC1,0.01%
12,CC1(C(=O)NNC(=S)NCC2CCCO2)CC1(Cl)Cl (configuration not stated),-0.05%
13,Cc1ccc(NC(=O)COC(=O)C2C3CC4OC(=O)C2C4C3)cc1Cl (configuration not stated),0.04%
14,Nc1ccc(N=Nc2ccccc2Cl)c(N)n1,0.15%
15,Cc1c(C(=O)NCCN2C(=O)S/C(=C\c3cccs3)C2=O)cccc1[N+](=O)[O-],0.33%
16,COc1cccc(NC(=O)CN(C)C(=O)/C=C/c2cc(OC)ccc2OC)c1,15.2% (active)
17,C=CCC[C@@H](Cc1ccc(F)cc1)C(=O)OC[C@H](Cc1c[nH]c2ccccc12)NC(=O)[C@@H](CC=C)CC(=O)N(CCO)Cc1ccccc1,149% (active)
18,O=C(COc1ccccc1F)NNC(=O)c1cc(Br)ccc1Cl,0.03%
19,CCn1c(SCc2ccccc2)nc2cc(OC)c(OC)cc2c1=O,-0.05%
